In the library only some 6.3% were active in any assay of this set; here they are far more common.
NADH enzymes: inhibitors of enzymes used to reach an NAD/NADH endpoint | coupled PK/LDH NADH assays, four targets | AID 774 | 65,000 tested, 0.02% active | IC50, µM (highest dose often 10 µM), inactives show at the top dose inhibition;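 active = single-dose screening hits from any of four coupled enzyme assays that gave an IC50 when retested across doses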;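 note: the DPM-DC format reads NADH fluorescence rather than 340 nm absorbance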
MK inhibit: inhibitors of Streptococcus pneumoniae mevalonate kinase. purified MK, PK/LDH-coupled NADH absorbance 340 nm. inhibition, % at 10 µM. 65,000 tested, 0.48% active;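 active = ranked among the strongest by inhibition in the single 10 µM screen, a fixed top-ranked set picked for dose follow-up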
PMK inhibit: S. pneumoniae PMK inhibition; purified PMK, PK/LDH-coupled NADH absorbance 340 nm; inhibition, % at 10 µM; 65,000 tested, 0.49% active;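 active = top-ranked compounds by inhibition in the single 10 µM screen, taking a fixed number of the strongest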;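 note: 0% = full reaction with DMSO carrier and 100% = background rate without enzyme reaction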
Autofluor 339: intrinsic fluorescence of library compounds, ex339/em460 – biochemical, MLSMR library, data from DPM-DC assay, artefact control, profiling panel | compound autofluorescence, ex339/em460 nm, NADH buffer; stronger effect = higher value; 1 = no-compound wells, NADH background | fluorescence fold increase at 10 µM | 65,000 tested, 5.5% active | AID 709;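 active = at 10 µM, mean starting fluorescence two-fold or more over control wells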;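 note: signal is the first read of a kinetic run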
DPM-DC inhibit: blocks S. pneumoniae diphosphomevalonate decarboxylase; purified DPM-DC, PK/LDH coupled NADH fluorescence; 65,000 tested, 0.49% active; calls only at 10 µM;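 active = the 320 compounds with the highest percent inhibition in the single-dose primary screen, excluding strongly autofluorescent ones, cut at about 32% in these data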;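 note: kinetic rate of NADH fluorescence loss reporting ADP formed by the decarboxylase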
A340 absorber: absorbance at 340 nm | 65,000 tested, under 10 active | compound absorbance at 340 nm, fold over control | fold change at 10 µM;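 active = at 10 µM dose, initial 340 nm absorbance at least 2 fold that of control wells; inactive = change under 2 fold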;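 note: initial absorbance extrapolated from kinetic A340 decline of NADH oxidation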
* = called active by the depositor; i = inactive; nt = no result given; + = active, no number; [ ] = remark or other dose.

SMILES	NADH enzymes	MK inhibit	PMK inhibit	Autofluor 339	DPM-DC inhibit	A340 absorber
CCOC(=O)N1CCN(c2cc(=O)n(-c3ccc(OCC)cc3)c(=O)[nH]2)CC1	5.0%	20.0	11.0	1.05	i	0.98
c1csc(-c2nnc(-c3ccc(N4CCOCC4)cc3)o2)c1	14.0%	9.0	19.0	3.71*	nt	1.17
CCN1CCN(c2ncnc3c2sc2nc(N4CCOCC4)c4c(c23)CCC4)CC1	14.0%	14.0	0.0	1.6	i	1.08
Cc1cc(C(=O)NCC2CCCO2)n(-c2ccccc2)n1 (stereo not given)	11.0%	13.0	20.0	1.08	i	1.05
Cc1cccc(N2CCN(c3nc4ccc(Cl)cc4n4cnnc34)CC2)c1C	9.0%	8.0	10.0	2.08*	nt	1.11
C/C=C/Cn1c(N(C)Cc2ccccc2)nc2c1c(=O)[nH]c(=O)n2C	16.0%	0.0	11.0	0.54	+	1.05
CCOc1ccc(N(Cc2cc3cc(OC)ccc3[nH]c2=O)C(=O)C2CCCO2)cc1 (stereo not given)	8.0%	1.0	0.0	3*	i	1.13
COC(=O)CN(Cc1ccco1)S(=O)(=O)c1ccccc1	1.0%	7.0	0.0	1.04	i	1
COc1cc(N)ccc1Cc1ccc(N)cc1OC	8.0%	8.0	15.0	1.13	i	1.01
COc1ccccc1NC(=O)c1oc2ccccc2c1NC(=O)c1cc(OC)c(OC)c(OC)c1	1.0%	0.0	3.0	3.24*	nt	1.01
Cc1cccc(CN2CCN(c3ccccn3)CC2)c1	16.0%	48.0*	0.0	1.06	i	1.09
Cc1ccc2[nH]c(=O)c(CN(Cc3cccs3)Cc3nnnn3Cc3ccccc3)cc2c1	6.0%	8.0	11.0	1.18	i	1
COC(=O)Nc1c(C(=O)OC)cc(OC)c(OC)c1OC	7.0%	8.0	12.0	1.21	i	1.04
C=CCn1cc(C(=O)NCCCOC)c(=O)c2cc(S(=O)(=O)N(CC)CC)ccc21	4.0%	4.0	9.0	1.19	i	1.04
COCCn1c(N)c(S(=O)(=O)c2cccs2)c2nc3ccccc3nc21	10.0%	9.0	10.0	3.93*	nt	1.11
O=C(CCNS(=O)(=O)c1cccc2nonc12)NCc1cccs1	4.0%	11.0	0.0	1.1	i	1.08
COc1ccc(Cl)cc1S(=O)(=O)n1ccnc1C(C)C	6.0%	7.0	11.0	1.08	i	1.02
COc1ccccc1NS(=O)(=O)c1cc(C(=O)NCCN2CCOCC2)ccc1Cl	5.0%	0.0	16.0	1.05	i	1
CC(C)COc1ccc(-c2nnc(-c3ccncc3)o2)cc1	16.0%	10.0	18.0	2.43*	i	1.07
Cc1ccc2cc(CCNC(=O)C(C)(C)C)c(=O)[nH]c2c1	2.0%	0.0	7.0	1.19	i	1.07
COc1cccc(CC(NC(C)=O)C(=O)NC2CCN(c3nc(C)cc(C)c3C#N)CC2)c1 (stereo not given)	5.0%	7.0	9.0	1.11	i	1.04
COCCNC(=O)c1cc2c(=O)n3cccc(C)c3nc2n(Cc2ccncc2)c1=N	7.0%	0.0	13.0	3.86*	nt	1.1
CCCCCCn1cnc2c(c1=O)c1nc3ccccc3nc1n2Cc1cccs1	6.0%	3.0	5.0	2.33*	i	1.08
COc1ccc2oc(=O)c(-c3nc(C)cs3)cc2c1	7.0%	13.0	0.0	2.16*	nt	1.03
CCN(C)c1ccc(/C=N\n2nnnc2N)cc1	15.0%	9.0	10.0	2.5*	i	1.08
SMILES	NADH enzymes	MK inhibit	PMK inhibit	Autofluor 339	DPM-DC inhibit	A340 absorber
COc1ccc(C2=CC(c3ccc(C)cc3)n3nnnc3N2)cc1 (stereo not given)	3.0%	0.0	10.0	1.34	i	1.05
COc1ccc2c(c1)CCc1c(C(=O)Nc3cc(C)n(Cc4ccc(Cl)cc4)n3)noc1-2	8.0%	3.0	15.0	3.7*	i	1.08
CC1CC(C)(C)NC(=S)S1 (stereo not given)	7.0%	15.0	7.0	1.01	i	1
COc1ccc(C(=O)Nc2ccc(S(=O)(=O)N3CCCCC3)cc2)cc1OC	0.0%	0.0	0.0	1.12	i	1.06
Cc1ccc(CNc2ccc3c(c2)OCO3)c(C)c1	0.0%	0.0	0.0	1.19	i	1.07
O=C(CN(CCN1CCOCC1)C(=O)Cn1nnc(-c2ccc(F)cc2)n1)NC1CCCCC1	9.0%	11.0	7.0	3.6*	nt	1.02
CN(CP(=O)(O)CN(C)S(C)(=O)=O)S(C)(=O)=O	5.0%	nt	10.0	1.03	i	1.04
Cc1cc2ccccc2c(=O)[nH]1	6.0%	0.0	11.0	1.66	i	1.05
COc1ccc2oc(-c3ccccc3)c(C(=O)N3CCOCC3)c2c1	8.0%	6.0	9.0	2.09*	nt	1.03
CCOc1ccc(-c2cc3nc(C4CCN(C(=O)OC(C)(C)C)CC4)c(C(=O)O)cn3n2)cc1	9.0%	0.0	17.0	4.4*	nt	1.07
CCCCN(C)C(=O)Cn1cnc2sc(C)cc2c1=O	4.0%	2.0	10.0	1.11	i	1.01
Cc1ccc(C(=O)N2CCOCC2)cc1Cl	7.0%	15.0	6.0	1.11	i	1.03
CCOc1ncccc1C(=O)Nc1ccc(-c2cn3ccsc3n2)cc1	11.0%	0.0	21.0	2.11*	nt	1.07
O=C(c1cncc(Br)c1)N1CCN(c2ccc(N3CCOCC3)nn2)CC1	11.0%	10.0	11.0	2.15*	nt	1.04
CCCCC(c1nnnn1Cc1ccco1)N1CCN(c2nc3ccccc3s2)CC1 (stereo not given)	6.0%	3.0	7.0	1.13	i	0.99
Cc1ccc(-c2nc3cc(N)ccc3o2)cc1	3.0%	10.0	5.0	1.98	nt	1.08
O=C(NC(Cc1ccccc1)C(=O)N1CCN(c2ccccn2)CC1)c1ccco1 (stereo not given)	8.0%	15.0	2.0	1.25	i	1.05
CCOC(=O)c1c(CC(C)C)csc1NC=O	14.0%	0.0	0.0	0.56	+	1.04
CN(C(=O)c1c(Cl)nc2sccn12)C1CCCCC1	1.0%	6.0	0.0	1.01	i	1.01
COc1cc(/C=N/n2nnnc2N)ccc1O	9.0%	1.0	9.0	1.3	i	1.14
O=C(NC1CCS(=O)(=O)C1)c1ccccc1C(=O)c1ccccc1 (stereo not given)	3.0%	6.0	2.0	1.03	i	1.03
COCC(C)NCc1ccc(C)cc1C (stereo not given)	20.0%	52.0*	1.0	1.07	i	1.06
CCN1CCc2c(C#N)c(N3CCCCC3)nc(N3CCOCC3)c2C1	6.0%	11.0	1.0	2.27*	nt	1.09
CCOc1cc(NC(=O)c2ccco2)c(OCC)cc1NC(=O)CCc1ccc(OC)cc1	4.0%	0.0	16.0	2.11*	+[fluoresces]	1.01
CCOc1cc(N2CCOCC2)c(OCC)cc1NC(=O)CCC1CCCC1	4.0%	1.0	12.0	1.1	i	0.99

Assay outcomes (PubChem)
